# Source: the supplement of paper PMC13380429
# Assays:
# [1] = tested on: Vero E6 infected with SARS-CoV-2; assay: morphology score (similarity to uninfected cells); higher = more like uninfected cells; details: 24 h
# [2] = tested on: Vero E6 infected with SARS-CoV-2; assay: SARS-CoV-2 infection rate relative to infected DMSO; higher = more infection, active = 60 or less; details: 24 h
structure (smiles),measurement,setting,value
CC[C@H](C)C(=O)O[C@H]1C[C@H](O)C=C2C=C[C@H](C)[C@H](CC[C@@H](O)C[C@@H](O)CC(=O)O)[C@H]21 (10 µM),morphology score,[1],0.0616
same,SARS-CoV-2 infection rate,[2],106% (inactive)
CS(=O)(=O)c1ccc(-c2cnc(N)c(C(=O)Nc3ccccc3)n2)cc1 (10 µM),morphology score,[1],0.278
same,SARS-CoV-2 infection rate,[2],87% (inactive)
CCCC1(CCC)CCC2(CCN(CCCN(CC)CC)C2)CC1 [atiprimod] (0.833333 µM),morphology score,[1],0.283
same,SARS-CoV-2 infection rate,[2],82.5% (inactive)
O=C(NCC1(N2CCN(c3ccccc3)CC2)CCOCC1)c1cccnc1Sc1ccccc1 (10 µM),morphology score,[1],-0.047
same,SARS-CoV-2 infection rate,[2],112% (inactive)
O=C(O)CCNc1cc(N2CCc3ccccc3CC2)nc(-c2cccnc2)n1 (10 µM),morphology score,[1],0.165
same,SARS-CoV-2 infection rate,[2],108% (inactive)
Cc1cc(C)c(NC(=O)N(Cc2ccc3c(c2)Cc2ccccc2-3)C2CCCCCC2)c(C)c1 (10 µM),morphology score,[1],-0.179
same,SARS-CoV-2 infection rate,[2],106% (inactive)
COC(=O)Nc1nc2cc(Sc3ccccc3)ccc2[nH]1 [fenbendazole] (0.833333 µM),morphology score,[1],0.126
same,SARS-CoV-2 infection rate,[2],106% (inactive)
COc1c(C)c(C(=O)c2ccc(N)c(C(=O)O)c2)n2ccccc12 (10 µM),morphology score,[1],0.0882
same,SARS-CoV-2 infection rate,[2],105% (inactive)
N[C@@H](C(=O)O)[C@@H](OCc1ccccc1)C(=O)O.N[C@H](C(=O)O)[C@H](OCc1ccccc1)C(=O)O (10 µM),morphology score,[1],0.0333
same,SARS-CoV-2 infection rate,[2],106% (inactive)
OC[C@H]1O[C@@H](n2cnc3c(NC4CCCC4)ncnc32)[C@H](O)[C@@H]1O [N6-cyclopentyladenosine] (10 µM),morphology score,[1],-0.0139
same,SARS-CoV-2 infection rate,[2],109% (inactive)
OCCOCCN1CCN(C(c2ccccc2)c2ccc(Cl)cc2)CC1 (stereo not given) [hydroxyzine] (10 µM),morphology score,[1],0.0655
same,SARS-CoV-2 infection rate,[2],104% (inactive)
N#Cc1nn(-c2c(Cl)cc(C(F)(F)F)cc2Cl)c(N)c1[S+]([O-])C(F)(F)F (stereo not given) [fipronil] (10 µM),morphology score,[1],0.0672
same,SARS-CoV-2 infection rate,[2],102% (inactive)
CS(=O)(=O)c1ccc(Oc2cc(F)cc(C#N)c2)c2c1[C@H](O)C(F)(F)C2 (10 µM),morphology score,[1],0.0223
same,SARS-CoV-2 infection rate,[2],99% (inactive)
OC[C@H]1O[C@@H](Oc2ccc(O)cc2)[C@H](O)[C@@H](O)[C@@H]1O [arbutin] (10 µM),morphology score,[1],0.104
same,SARS-CoV-2 infection rate,[2],104% (inactive)
O[C@H]1[C@H](O)[C@@H](O)[C@H](O)[C@@H](O)[C@H]1O [inositol] (10 µM),morphology score,[1],-0.166
same,SARS-CoV-2 infection rate,[2],95.5% (inactive)
CCN(CC)CC1CCCCN1CC(=O)N1c2ccccc2C(=O)Nc2cccnc21 (stereo not given) [otenzepad] (10 µM),morphology score,[1],0.171
same,SARS-CoV-2 infection rate,[2],94.5% (inactive)
CC(C)=CCc1c(O)cc(O)c2c(=O)c(O)c(-c3ccc(C(F)(F)F)cc3)oc12 (0.833333 µM),morphology score,[1],0.14
same,SARS-CoV-2 infection rate,[2],104% (inactive)
Cn1nc(-c2cccc(F)c2)n(C)c1=S [suritozole] (10 µM),morphology score,[1],0.141
same,SARS-CoV-2 infection rate,[2],101% (inactive)
Cc1cc(O)c2c(c1)C(=O)c1cc(O)cc(O)c1C2=O [emodin] (10 µM),morphology score,[1],0.146
same,SARS-CoV-2 infection rate,[2],106% (inactive)
N[C@@H](Cc1cc(CP(=O)(O)O)cc(-c2ccccc2Cl)c1)C(=O)O (10 µM),morphology score,[1],0.0155
same,SARS-CoV-2 infection rate,[2],97.5% (inactive)
O=C1NC(=O)C(c2ccccc2[N+](=O)[O-])=C1Nc1ccc(O)c(Cl)c1 (10 µM),morphology score,[1],-0.00184
same,SARS-CoV-2 infection rate,[2],114% (inactive)
Cc1cccc(NC(=O)N[C@@H]2N=C(c3ccccc3)c3ccccc3N(C)C2=O)c1 (10 µM),morphology score,[1],0.0212
same,SARS-CoV-2 infection rate,[2],106% (inactive)
N[C@H](C(=O)O)c1ccc(O)cc1 [oxfenicine] (10 µM),morphology score,[1],0.246
same,SARS-CoV-2 infection rate,[2],103% (inactive)
CN(Cc1cc(Br)cc(Br)c1N)C1CCCCC1 [bromhexine] (10 µM),morphology score,[1],-0.0228
same,SARS-CoV-2 infection rate,[2],102% (inactive)
CN(C)[C@@H]1C(O)=C(C(N)=O)C(=O)[C@@]2(O)C(O)=C3C(=O)c4c(O)cccc4[C@@](C)(O)[C@H]3[C@H](O)[C@@H]12 [oxytetracycline] (10 µM),morphology score,[1],-0.0366
same,SARS-CoV-2 infection rate,[2],106% (inactive)
COc1cc2c(N3CCN(C(=O)Nc4ccc(OC(C)C)cc4)CC3)ncnc2cc1OCCCN1CCCCC1 [tandutinib] (10 µM),morphology score,[1],-0.0843
same,SARS-CoV-2 infection rate,[2],95.5% (inactive)
COc1cc(C(C)=O)ccc1OCCCN1CCC(c2noc3cc(F)ccc23)CC1 [iloperidone] (10 µM),morphology score,[1],-0.112
same,SARS-CoV-2 infection rate,[2],111% (inactive)
CNC(=O)c1cc2c(cn1)[nH]c1ccccc12 (10 µM),morphology score,[1],0.241
same,SARS-CoV-2 infection rate,[2],85.5% (inactive)
CCOc1cc([C@@H](CS(C)(=O)=O)N2C(=O)c3cccc(NC(C)=O)c3C2=O)ccc1OC [apremilast] (10 µM),morphology score,[1],0.345
same,SARS-CoV-2 infection rate,[2],89% (inactive)
CC(C)NCC(O)COc1cccc2[nH]c3ccccc3c12 (stereo not given) [carazolol] (10 µM),morphology score,[1],-0.011
same,SARS-CoV-2 infection rate,[2],91.5% (inactive)
CC(C)(C)NCC(O)c1ccc(O)c(CO)c1 (stereo not given) [albuterol] (10 µM),morphology score,[1],0.108
same,SARS-CoV-2 infection rate,[2],100% (inactive)
CC#CC(=O)N1CC[C@@H](n2c(=O)n(-c3ccc(Oc4ccccc4)cc3)c3c(N)ncnc32)C1 (0.833333 µM),morphology score,[1],-0.0591
same,SARS-CoV-2 infection rate,[2],90% (inactive)
"CC1(C)[C@@H]2C[C@@H](O)[C@@](C)(O)[C@H]1C2 [2,3-cis/exo-pinanediol] (10 µM)",morphology score,[1],0.0892
same,SARS-CoV-2 infection rate,[2],95.5% (inactive)
CCN(CC)CCOC(=O)C(c1ccccc1)c1ccccc1 [adiphenine] (10 µM),morphology score,[1],-0.106
same,SARS-CoV-2 infection rate,[2],110% (inactive)
O=C1NCN(c2ccccc2)C12CCN(CC1COc3ccccc3O1)CC2 (stereo not given) [spiroxatrine] (10 µM),morphology score,[1],-0.179
same,SARS-CoV-2 infection rate,[2],114% (inactive)
O=C(O)Cc1ccccc1Nc1c(Cl)cccc1Cl [diclofenac] (10 µM),morphology score,[1],-0.00811
same,SARS-CoV-2 infection rate,[2],106% (inactive)
CCCCC/C=C\C/C=C\CCCCCCCC(=O)NCCCC(=O)O [GABA-linoleamide] (10 µM),morphology score,[1],0.105
same,SARS-CoV-2 infection rate,[2],97.5% (inactive)
C[C@]12C[C@H](O)[C@H]3[C@@H](CCC4=CC(=O)CC[C@@]43C)[C@@H]1CC[C@@H]2C(=O)CO [corticosterone] (10 µM),morphology score,[1],0.0999
same,SARS-CoV-2 infection rate,[2],110% (inactive)
CC[N+](C)(CC)CCC[n+]1c(-c2ccccc2)c2cc(N)ccc2c2ccc(N)cc21 [propidium-iodide] (10 µM),morphology score,[1],0.271
same,SARS-CoV-2 infection rate,[2],93.5% (inactive)
O=C(O)c1cc(/N=N/c2ccc(S(=O)(=O)Nc3ccccn3)cc2)ccc1O [sulfasalazine] (10 µM),morphology score,[1],0.0447
same,SARS-CoV-2 infection rate,[2],105% (inactive)
C[C@H]1[C@H](C)CC[C@]2(C(=O)O)CC[C@]3(C)C(=CC[C@@H]4[C@@]5(C)C[C@@H](O)[C@H](O)C(C)(C)[C@@H]5CC[C@]43C)[C@H]12 [corosolic-acid] (10 µM),morphology score,[1],-0.302
same,SARS-CoV-2 infection rate,[2],116% (inactive)
CCOc1cc2ncc(C#N)c(Nc3ccc(OCc4cccc(F)c4)c(Cl)c3)c2cc1NC(=O)/C=C/CN(C)C (10 µM),morphology score,[1],-0.202
same,SARS-CoV-2 infection rate,[2],99.5% (inactive)
Nc1ncnc2c1ncn2[C@@H]1O[C@@H]2COP(=O)(O)O[C@H]2[C@H]1O [cyclic-AMP] (10 µM),morphology score,[1],0.255
same,SARS-CoV-2 infection rate,[2],86.5% (inactive)
Clc1ccc(Nc2nnc(Cc3ccncc3)c3ccccc23)cc1 [vatalanib] (10 µM),morphology score,[1],0.199
same,SARS-CoV-2 infection rate,[2],96% (inactive)
Cc1ccc(F)c(NC(=O)Nc2ccc(-c3cccc4[nH]nc(N)c34)cc2)c1 [linifanib] (10 µM),morphology score,[1],-0.188
same,SARS-CoV-2 infection rate,[2],118% (inactive)
O=C(OCCN1CCOCC1)c1cccnc1Nc1cccc(C(F)(F)F)c1 [morniflumate] (10 µM),morphology score,[1],0.0767
same,SARS-CoV-2 infection rate,[2],108% (inactive)
O=C(NCc1ccc(OC(F)(F)F)cc1)C1c2ccccc2C(=O)N1C1CCOCC1 (stereo not given) (10 µM),morphology score,[1],-0.0695
same,SARS-CoV-2 infection rate,[2],105% (inactive)
N#Cc1cc(-c2n[nH]c(-c3ccncc3)n2)ccn1 [topiroxostat] (10 µM),morphology score,[1],0.145
same,SARS-CoV-2 infection rate,[2],94.5% (inactive)
COc1ccc(C(=O)CC2(O)C(=O)Nc3c(Cl)ccc(Cl)c32)cc1 (stereo not given) (0.833333 µM),morphology score,[1],0.00554
same,SARS-CoV-2 infection rate,[2],95% (inactive)
Nc1nc(=O)n([C@H]2C[C@H](O)[C@@H](CO)O2)cc1Cl [cytochlor] (10 µM),morphology score,[1],0.156
same,SARS-CoV-2 infection rate,[2],102% (inactive)
CC(=O)[C@]1(O)Cc2c(O)c3c(c(O)c2[C@@H](O[C@H]2C[C@H](N)[C@H](O)[C@H](C)O2)C1)C(=O)c1ccccc1C3=O [idarubicin] (0.833333 µM),morphology score,[1],-0.15
same,SARS-CoV-2 infection rate,[2],106% (inactive)
C#Cc1cncc([C@@H]2CCCN2C)c1 [altinicline] (10 µM),morphology score,[1],0.0585
same,SARS-CoV-2 infection rate,[2],98.5% (inactive)
COc1cc(O)c(C(=O)c2ccccc2)cc1S(=O)(=O)O [sulisobenzone] (10 µM),morphology score,[1],-0.0207
same,SARS-CoV-2 infection rate,[2],109% (inactive)
Cc1nnc2ccc(-c3cccc(C(F)(F)F)c3)nn12 (10 µM),morphology score,[1],-0.183
same,SARS-CoV-2 infection rate,[2],104% (inactive)
C=C1/C(=C\C=C2/CCC[C@]3(C)[C@@H]([C@H](C)/C=C/[C@H](C)C(C)C)CC[C@@H]23)C[C@@H](O)C[C@@H]1O [doxercalciferol] (10 µM),morphology score,[1],-0.0772
same,SARS-CoV-2 infection rate,[2],106% (inactive)
CCC[C@H](N[C@@H](C)C(=O)N1[C@H](C(=O)O)C[C@@H]2CCCC[C@@H]21)C(=O)O [perindoprilat] (10 µM),morphology score,[1],0.276
same,SARS-CoV-2 infection rate,[2],104% (inactive)
Cc1cc(I)ccc1Nc1c(C(=O)NOCC2CC2)cc(F)c(F)c1F (10 µM),morphology score,[1],0.0652
same,SARS-CoV-2 infection rate,[2],113% (inactive)
CN1[C@@H]2CC[C@H]1C[C@@H](OC1c3ccccc3CCc3ccccc31)C2 [deptropine] (0.833333 µM),morphology score,[1],0.24
same,SARS-CoV-2 infection rate,[2],100% (inactive)
CSc1nc(NC2CCCC2)c([N+](=O)[O-])c(NC2CCCC2)n1 (10 µM),morphology score,[1],0.349
same,SARS-CoV-2 infection rate,[2],88% (inactive)
CNC(=O)c1cc(Oc2ccc(NC(=O)Nc3ccc(Cl)c(C(F)(F)F)c3)cc2)ccn1 [sorafenib] (0.833333 µM),morphology score,[1],-0.246
same,SARS-CoV-2 infection rate,[2],118% (inactive)
